MEX-5 binding = MEX-5 zinc finger RNA-binding disruptors – biochemical, C. elegans, fluorescence polarization, MLPCN library, primary screen. activity score (negative = inhibition of binding), % at 10 µM. MEX-5/FITC-TCR2 RNA binding; active compounds read low. 300,000 tested, 0.38% active. Zinc finger protein mex-5 (Caenorhabditis elegans), Q9XUB2;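 active = inhibition past about -25% in most replicates, and total fluorescence under double the plate's negative control median, limit read from the data; inconclusive = replicates evenly split on the limit, or fluorescence at least double controls; inactive = too little inhibition in most replicates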;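 note: 0% = DMSO and -100% = 5 µM competing unlabeled TCR2 RNA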
GLD-1 TGE inh = GLD-1/TGE RNA complex disruptors, primary screen, biochemical, fluorescence polarization | Female germline-specific tumor suppressor gld-1 (Caenorhabditis elegans), Q17339 | purified GLD-1 + fluorescein TGE RNA | inhibition, % at 5.96 µM | 320,000 tested, 0.44% active | AID 2280, 2010;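 active = percent inhibition above a per-plate cutoff, the plate mean of test compounds plus 3 SD, cut at about 30% in these data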;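 note: 0% = DMSO wells with GLD-1 and probe and 100% = wells lacking GLD-1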
Target sequence (Q17339 whole entry, looked up): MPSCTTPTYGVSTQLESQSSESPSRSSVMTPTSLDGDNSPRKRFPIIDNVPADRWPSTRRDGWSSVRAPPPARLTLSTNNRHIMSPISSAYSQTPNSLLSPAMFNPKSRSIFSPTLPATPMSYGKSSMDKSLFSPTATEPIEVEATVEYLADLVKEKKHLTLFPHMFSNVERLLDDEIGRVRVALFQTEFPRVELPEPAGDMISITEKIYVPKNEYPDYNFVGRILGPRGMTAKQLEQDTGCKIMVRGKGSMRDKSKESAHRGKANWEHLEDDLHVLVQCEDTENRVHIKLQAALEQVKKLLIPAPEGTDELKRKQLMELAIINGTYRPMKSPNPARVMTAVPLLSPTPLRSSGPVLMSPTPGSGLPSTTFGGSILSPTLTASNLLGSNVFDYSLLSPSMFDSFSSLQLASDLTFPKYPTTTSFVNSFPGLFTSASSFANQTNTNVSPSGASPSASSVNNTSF
IDE cell activ = human IDE activators in live cells, primary screen, fluorescence polarization, HEK cells, FAbeta-B substrate. FAbeta-B cleavage; 0% vehicle, 100% cell-free pure enzyme wells. 340,000 tested, 0.073% active. activation, % at 5.96 µM. Insulin-degrading enzyme (Homo sapiens), P14735;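 active = activation above the mean of all tested compounds plus 3 SD, set per screening campaign, cut at about 17% in these data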
IDE inh = human IDE inhibitors in live cells, primary screen, fluorescence polarization, HEK cells, FAbetaB substrate; AID 434962, 2010; FAbetaB cleavage; 320,000 tested, 0.41% active; inhibition, % at 5.59 µM;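 active = percent inhibition above the average of all tested compounds plus 3 SD, set per screening campaign, cut at about 16% in these data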;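 note: IDE supplied by intact live HEK cells; FP after avidin binding of uncleaved biotin substrate so inhibition keeps polarization high; 0% = DMSO wells and 100% = 60 µM reference IDE inhibitor Ii1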
MCL1 BIM primary = inhibitors of MCL1 binding to BIM-BH3, primary screen, biochemical, fluorescence polarization; Induced myeloid leukemia cell differentiation protein Mcl-1 (Homo sapiens), Q07820; GST-MCL1 / FITC-Bim-BH3 fluorescence polarization; inhibition, % at 10.9 µM; 320,000 tested, 0.68% active; AID 2057, 2009;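 active = inhibition above the mean inhibition of all tested compounds plus 3 SD, set per campaign, cut at about 40% in these data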;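 note: 0% = DMSO wells and 100% = unlabeled Bim-BH3 peptide control; higher means more loss of mP so more displacement of Bim peptide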
Bcl-xL primary = inhibitors of human Bcl-xL, primary screen, biochemical, fluorescence polarization, HTS; Bcl-2-like protein 1 (Homo sapiens), Q07817; GST-Bcl-xL / FITC-Bim BH3 peptide fluorescence polarization; inhibition, % at 10.9 µM; 320,000 tested, 0.7% active;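 active = inhibition above the mean of all tested compounds plus 3 SD, cutoff set per campaign, cut at about 30% in these data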;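 note: 0% = DMSO wells and 100% = unlabeled Bim-BH3 peptide competitor; inhibitors lower millipolarization by displacing the labeled peptide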
IDE inh confirm = human IDE inhibitors in live cells, confirmation, fluorescence polarization, HEK cells, FAbetaB substrate | shares compounds with IDE inh | FAbetaB cleavage | inhibition, % at 5.59 µM | 1,200 tested, 51% active;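 active = mean inhibition across triplicate wells above the cutoff set by the earlier primary insulin-degrading enzyme screen, cut at about 16% in these data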;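 note: 0% = DMSO wells and 100% = 60 µM reference IDE inhibitor Ii1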
HEK cytotox = cytotoxicity in HEK cells, cytotoxicity control for IDE inhibitor project, cell-based, luminescence; shares compounds with IDE inh; HEK293 cytotoxicity, ATP luminescence; inhibition, % at 5.59 µM; 1,200 tested, 28% active; AID 449730, 2010; in the data active = inhibition above about 22%;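 note: 0% = vehicle wells and 100% = reference cytotoxic drug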
Numbers without * were called inactive; ? = inconclusive; . = no result shown. Most compounds without a hit are left out; they make up all but 1.5% or so of the library.

SMILES	MEX-5 binding	GLD-1 TGE inh	IDE cell activ	IDE inh	MCL1 BIM primary	Bcl-xL primary	IDE inh confirm	HEK cytotox
O=C(c1nc2ccc(Cl)cn2c1CN1CCC(CO)CC1)N1CCc2ccccc2C1	0	7	8	-2	-4	5	.	.
COc1ccccc1-c1cc(SC)c(C#N)c(=O)o1	-2	0	3	-3	13	4	.	.
COc1ccc(-c2csc(NC(=O)c3cc(C)oc3C)n2)cc1OC	4	-2	-12	17*	-11	-1	13	21
O=C(CNC(=O)c1ccc(S(=O)(=O)N2CCCC2)cc1)N/N=C/c1ccc(Cl)cc1Cl	1	1	-7	24*	-3	1	5	8
CC(O)c1nc2ccc(C(=O)O)cc2[nH]1 (stereo not given)	-5	2	1	-3	-1	2	.	.
CC(C)(C)NC(=O)CSc1nc(-c2ccc(F)cc2)cs1	3	-4	5	16*	-3	-1	2	14
O=C(COC(=O)c1c(F)cccc1Cl)NC(=O)Nc1ccc2c(c1)OCCO2	.	3	-1	-4	-3	-4	.	.
CC1=CC(C)(C)N2C(=O)C(=O)c3cc(OC(=O)c4ccco4)cc1c32	2	0	.	4	1	1	.	.
CCOC(=O)N1CCN(CC(O)COc2ccc(-c3ccccc3)cc2)CC1 (stereo not given)	0	2	-17	17*	1	5	10	11
Cc1cccc(N2CCN(CC(=O)Nc3ccc(S(=O)(=O)N4CCOCC4)cc3)CC2)c1C	-2	1	-12	19*	-9	-4	9	43*
O=C(c1cccs1)c1c[nH]cc1-c1ccccc1	2	4	.	-2	4	2	.	.
O=C(Nc1ccc(OC(F)(F)F)cc1)N1CCN(c2ccnc3cc(Cl)ccc23)CC1	4	6	-32	36*	3	4	12	35*
CC(C)CNC(=O)C1Nc2ccccc2C2C=CCC12 (stereo not given)	2	4	5	0	31	19	.	.
CC(C)N1CCN(Cc2cccs2)CC1CCO (stereo not given)	-2	.	3	.	.	.	.	.
O=C(NN1CCOCC1)c1cccc(Cl)c1	2	-2	5	-1	-4	-2	.	.
Cc1ccc(C)c(N2CCN(S(=O)(=O)c3cc4c(cc3Cl)NC(=O)CO4)CC2)c1	-1	8	8	-3	8	3	.	.
COc1ccccc1CCNC(=O)C(=O)NCCC1CCCCN1S(=O)(=O)c1ccccc1 (stereo not given)	-1	1	-12	16*	-2	-1	2	21
Cc1cc(C)n(-c2nc3ccccc3n3nnnc23)n1	3	3	-1	4	0	1	.	.
Nc1ccc2c3c(cccc13)CC2	2	-28	-5	43*	14	38*	3	4
CCO[C@H]1OC(C(N)=O)=C[C@@H](C)[C@@H]1CCCO	0	2	4	-1	-4	-2	.	.
CC1CCN(C(=O)CCc2ccc(Oc3cc([N+](=O)[O-])cc([N+](=O)[O-])c3)cc2)CC1	4	0	1	-6	14	2	.	.
CCN1C(=O)/C(=C/C=C2/Sc3ccc4ccccc4c3N2CCO)SC1=S	2	-11	-6	24*	9	9	9	13
Cc1cc2nc(-c3ccc(SCC(=O)Nc4ccc(S(=O)(=O)N5CCCC5)cc4)nc3)[nH]c2cc1C	-1	-20	-4	17*	-44	-16	4	20
CCOC(=O)C1C(=O)NC(SCC(N)=O)=C(C#N)C1c1ccccc1OCC (stereo not given)	1	-74	-34	37*	-52	-21	31*	6
Cc1ccc(NC(=S)N=Nc2c(O)[nH]c3ccccc23)cc1	1	0	-1	6	2	2	.	.
SMILES	MEX-5 binding	GLD-1 TGE inh	IDE cell activ	IDE inh	MCL1 BIM primary	Bcl-xL primary	IDE inh confirm	HEK cytotox
CCCCOC(=O)c1ccc(NC(=O)COC(=O)C2CSC3(C)CCC(=O)N23)cc1 (stereo not given)	-1	-2	-6	2	4	6	.	.
CC(=O)c1sc(N/N=C\c2cccc(Br)c2)nc1C	-1	-40	-76	40*	-19	-11	106*	15
CC1=CC(C)(C)Nc2ccc(OC(=O)c3ccco3)cc21	-1	1	-5	50*	12	9	42*	120*
COc1ccc(NC(=O)N2CCNC(=O)C2CC(=O)Nc2ccc(F)cc2)cc1 (stereo not given)	-1	6	1	12	-3	-1	.	.
COc1ccccc1N1CCN(C(=O)CSc2nnc3c4ccccc4nc(Cc4ccccc4)n23)CC1	2	5	.	-2	-1	2	.	.
O=C(NN=C(Cc1ccccc1)Cc1ccccc1)C1CC1	-2	1	0	3	-2	-6	.	.
N#Cc1cccc(S(=O)(=O)N2CCN(c3ccnc4cc(Cl)ccc34)CC2)c1	-4	5	-34	20*	8	0	8	17
CC(OC(=O)/C(C#N)=C/c1ccc(N(C)C)cc1)C(=O)N(C)Cc1ccccc1 (stereo not given)	-1	-126	-32	30*	-177	-78	37*	18
CC(C)(C)N1[C@@H](CC(=O)O)c2cc(C(F)(F)F)ccc2S1(=O)=O	3	2	-4	5	8	3	.	.
O=C(c1ccco1)N1CCN(c2ccnc3cc(Cl)ccc23)CC1	-1	6	-17	26*	4	6	18*	14
CCn1c(NCc2cc(Cl)ccc2O)nc2ccccc21	1	4	1	-2	9	2	.	.
CCCc1cc(C(=O)NNC(=S)NC2CCCCC2)cs1	-1	0	5	-7	8	2	.	.
O=C(c1cccn2c(=O)c3ccccc3nc12)N1CCN(Cc2ccc3c(c2)OCO3)CC1	0	6	-26	12	10	6	.	.
